Compound activity: PubChem, National Center for Advancing Translational Sciences (NCATS)
Shiga inhibitor: A qHTS for Small Molecule Inhibitors of Shiga Toxin; inhibition, % at 38.7 µM; Vero cells, Shiga toxin protein synthesis inhibition reporter; hit rate 9.2% among 290,000; in the data active means inhibition mostly above about 28%, no sharp cut-off; inactive means mostly below about 43%; further: 0% is about no effect
AmpC detergent: qHTS Inhibitors of AmpC Beta-Lactamase (assay with detergent); AmpC hydrolysis of nitrocefin, absorbance 480 nm, 0.01% Triton; Potency, µM (top dose mostly 114 µM), for the others: top-dose activity change, negative = inhibition, actives largely listed as inhibitors; hit rate 0.041% among 370,000;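 further: potency means the concentration at half of the fitted maximal effect; 0% = no-compound wells and -100% = no-enzyme wells; nearly all actives have a fitted effect of over 25% in size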
Target sequence (P00811 whole entry, looked up): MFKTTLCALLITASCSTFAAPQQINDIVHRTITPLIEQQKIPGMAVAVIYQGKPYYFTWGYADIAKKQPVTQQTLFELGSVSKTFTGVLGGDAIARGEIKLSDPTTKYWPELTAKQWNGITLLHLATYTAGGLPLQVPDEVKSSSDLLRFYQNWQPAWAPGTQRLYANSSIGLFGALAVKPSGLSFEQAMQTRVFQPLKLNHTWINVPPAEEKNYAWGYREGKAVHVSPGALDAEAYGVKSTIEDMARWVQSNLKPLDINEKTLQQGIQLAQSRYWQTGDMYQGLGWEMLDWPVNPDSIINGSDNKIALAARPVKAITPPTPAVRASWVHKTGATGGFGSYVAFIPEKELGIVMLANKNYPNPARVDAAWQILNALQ
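AmpC (5.3 nM in the dispensed reagent) in 20 mM phosphate pH 7.0 with 0.01% (detergent screen) or 0.0001% Triton X-100 was preincubated with compounds for 15 min at room temperature. Nitrocefin was then added from an 800 uM solution, and hydrolysis was followed at 480 nm.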
NS1 function inh: qHTS Assay for Inhibitors of Influenza NS1 Protein Function; hit rate 0.4% among 270,000; Potency, µM (series often up to 46.1 µM), without a hit: at the highest dose activity, positive = more growth; AID 2326, 2010; calls by dose curve; further: potency means the concentration at half of the fitted maximal effect; actives are rising curves; nearly all actives have a fitted effect of over 50% in size
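S. cerevisiae expressing influenza A NS1, grown in glucose, washed, then diluted 1:100 into pH 6.0 -URA galactose medium with 23 nl compound. Growth recovery read as OD600; NS1-free strain serves as control.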
CHX counter: Cycloheximide Counterscreen for Small Molecule Inhibitors of Shiga Toxin; cell reporter, cycloheximide protein synthesis inhibition counterscreen; max response, %; hit rate 12% among 300,000; AID 2314, 2010; in the data active means max response mostly above about 13%, no sharp cut-off; inactive means mostly below about 14%; further: read at 38.3 µM for the half of the compounds with a filed dose; 0% is about no effect
AmpC no deterg: qHTS Inhibitors of AmpC Beta-Lactamase (assay without detergent); P00811; AmpC nitrocefin hydrolysis, absorbance 480 nm, 0.0001% Triton; Potency, µM (highest dose often 57.1 µM), for inactives: at the highest dose activity change, negative = inhibition, hits mostly inhibitors; hit rate 0.52% among 330,000; AID 485341, 2010;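 further: potency means the concentration at half of the fitted maximal effect; plate controls were no compound for no effect and no enzyme for full effect; nearly all actives have a fitted effect of over 20% in size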
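20 mM phosphate pH 7.0 + 0.01% (detergent screen) or 0.0001% Triton X-100; 5.3 nM AmpC reagent; cpd preinc 15 min RT; nitrocefin (800 uM stock) to start; A480 q20 s × 4 min; Activity was normalised to no-enzyme and no-compound control wells.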
* = called active by the depositor; [ ] = remark or other dose. The entries come from a sample that favours hits as a whole. Unless noted, the call rests on the fitted dose curve; in most records, active means well fitted curve in the direction sought with a large enough effect; inconclusive means small, poorly fitted or top-dose-only effect, or another doubt; inactive means no such curve, though single readings can be large; an effect the other way counts as inactive or inconclusive.

Results for COc1ccc2c(=O)c(C(=O)NCc3ccccc3)c[nH]c2c1 ?
Shiga inhibitor: 15; AmpC detergent: 2%; NS1 function inh: 6%; CHX counter: 7; AmpC no deterg: -8%

What do the screens show for `COC(=O)c1ccc(NC(=O)Cn2nnc3ccccc32)cc1`?
Shiga inhibitor: 67*; AmpC detergent: inconclusive; NS1 function inh: 0%; CHX counter: 38*; AmpC no deterg: -33%

What do the screens show for `COC(=O)c1ccc(-c2nc3cc(N)ccc3o2)cc1`?
Shiga inhibitor: 38*; AmpC detergent: -6%; NS1 function inh: 3%; CHX counter: 18*; AmpC no deterg: -14%

What do the screens show for `COc1cccc(CC(=O)Nc2ccc3c(c2)CCC3)c1`?
Shiga inhibitor: 35; AmpC detergent: -8%; NS1 function inh: -5%; CHX counter: 9; AmpC no deterg: -59%

How did CCc1cccc(CC)c1NC(=O)CSc1nc2ccc(N3C(=O)C4C5C=CC(C5)C4C3=O)cc2s1 (stereo unspecified) do in these assays?
Shiga inhibitor: -4; AmpC detergent: 4%; NS1 function inh: 13%; CHX counter: -4; AmpC no deterg: -38%

How did CSc1nn(Cc2ccc(C)cc2)c(N)c1S(=O)(=O)c1ccccc1 do in these assays?
AmpC detergent: 20%

How did COc1ccc(-n2ncc3c(N4CCC(C)CC4)ncnc32)cc1 do in these assays?
Shiga inhibitor: 26*; AmpC detergent: -10%; NS1 function inh: -42%; CHX counter: 20*; AmpC no deterg: 73%

Results for O=C(c1cc(-c2ccc3c(c2)OCO3)on1)N1CCN(c2ccccc2)CC1 ?
Shiga inhibitor: 62*; AmpC detergent: 2%; NS1 function inh: -24%; CHX counter: 56*; AmpC no deterg: 15%

What do the screens show for `O=C(Cc1ccc(Nc2nc(=S)[nH]c3ccccc23)cc1)NC1CCCCC1`?
Shiga inhibitor: 2; AmpC detergent: -8%; CHX counter: 0; AmpC no deterg: -40%[11.4 µM]

Results for O=C(CCC(=O)N1CCN(c2ccc(F)cc2)CC1)c1ccccc1 ?
Shiga inhibitor: 15; AmpC detergent: -9%; NS1 function inh: 7%; CHX counter: 33*; AmpC no deterg: 1%

What do the screens show for `Cc1ccc(-c2csc(N/N=C/c3ccco3)n2)cc1`?
Shiga inhibitor: 73*; AmpC detergent: inconclusive; NS1 function inh: -5%; CHX counter: 35*; AmpC no deterg: -35%

Results for CCc1ccc(N(C(=O)c2csnn2)C(C(=O)NC(C)(C)CC)c2cccnc2)cc1 (stereo unspecified) ?
Shiga inhibitor: 12; AmpC detergent: 2%; CHX counter: 0; AmpC no deterg: 44%

Results for COc1ccccc1CNC(=O)c1ccc(CSc2nc3ccncc3n2Cc2cccc(F)c2)cc1 ?
AmpC detergent: 23%

What do the screens show for `CCN(Cc1ccncc1)Cc1cn[nH]c1-c1ccc(OC)cc1F`?
Shiga inhibitor: -2; AmpC detergent: -6%; NS1 function inh: -1%; CHX counter: 6; AmpC no deterg: 13%

Results for COc1ccc(NC(=O)Nc2nnc(Cc3ccccc3)s2)cc1 ?
Shiga inhibitor: -3; AmpC detergent: 1%; NS1 function inh: 2%; CHX counter: -1; AmpC no deterg: -32%

How did CCOC(=O)c1sc(N(Cc2ccccc2)C(=O)COC(=O)c2ccccc2O)nc1C do in these assays?
Shiga inhibitor: 32*; AmpC detergent: 1%; NS1 function inh: -5%; CHX counter: 19*; AmpC no deterg: -23%

How did O=C(CCN1C(=O)c2ccccc2S1(=O)=O)Nc1nc2c(s1)CCCC2 do in these assays?
Shiga inhibitor: 122*; AmpC detergent: -6%; NS1 function inh: -8%; CHX counter: 18*; AmpC no deterg: -19%

What do the screens show for `NS(=O)(=O)c1ccc(N/N=C/c2cn(-c3ccccc3)nc2-c2cccs2)cc1`?
Shiga inhibitor: 39*; AmpC detergent: -2%; NS1 function inh: inconclusive; CHX counter: 9.3*; AmpC no deterg: -50%

What do the screens show for `CCOC(=O)c1nc(S(C)(=O)=O)ncc1Cl`?
Shiga inhibitor: 25; AmpC detergent: inconclusive; NS1 function inh: -41%; CHX counter: 26*; AmpC no deterg: -21%

What do the screens show for `COc1cc(/C=N/NC(=O)c2cccc(C(=O)N/N=C/c3ccc(O)c(OC)c3)n2)ccc1O`?
Shiga inhibitor: 19; AmpC detergent: -3%; NS1 function inh: 5%; CHX counter: 10; AmpC no deterg: -15%

Results for O=[N+]([O-])c1cc([N+](=O)[O-])c2nonc2c1Nc1ccccc1O ?
Shiga inhibitor: 73*; AmpC detergent: -1%; NS1 function inh: -49%; CHX counter: 16*; AmpC no deterg: -22%

How did O=C(Nc1ccc(NC(=O)c2ccco2)nc1)c1ccco1 do in these assays?
Shiga inhibitor: 42; AmpC detergent: -5%; CHX counter: 11; AmpC no deterg: -19%
